Assay outcomes deposited in PubChem by several laboratories.
MazEF act: increases E. coli MazEF RNase cleavage of RNA | P0AE70 | FAM/BHQ RNA-DNA oligo cleavage fluorescence, 5 h | activation, % at 20 µM | actives 0.32% (n = 350,000) | AID 504720; in the data active = activation above about 50%
Target sequence (P0AE70 whole entry, looked up): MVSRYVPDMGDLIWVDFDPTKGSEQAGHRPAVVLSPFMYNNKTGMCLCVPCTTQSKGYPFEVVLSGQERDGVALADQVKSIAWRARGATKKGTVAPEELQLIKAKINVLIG
Autofluor counter: counter-screen for toxin protease inhibitors: compound fluorescence. compound autofluorescence counterscreen, microsphere flow cytometry; hits give high values. fluorescence intensity (no concentration beside the values). actives 3.1% (n = 360,000); in the data active = fluorescence intensity above about 16000; inconclusive = no clear call, values can overlap the other calls
BoNT-A LC inh2: blocks Botulinum neurotoxin A light chain protease. multiplex microsphere protease substrate cleavage, flow cytometry. inhibition, % at 10 µM. actives 0.17% (n = 360,000). AID 588499; note: plate controls were buffer without enzyme for full effect and enzyme alone for no effect
BoNT-F LC inh: blocks Botulinum neurotoxin F light chain protease | Multiplex microsphere protease cleavage assay, flow cytometry | inhibition, % at 10 µM | actives 0.22% (n = 360,000) | AID 588497; in the data active = inhibition above about 35%, passing the limit was not always enough; inconclusive = no clear call, values can overlap the other calls; note: plate controls were buffer without enzyme for full effect and enzyme alone for no effect
DUSP3 inh: DUSP3 (human) phosphatase inhibition; P51452; recombinant VHR phosphatase, pNPP absorbance; inhibition, % at 13.3 µM; actives 0.52% (n = 290,000); AID 1654; in the data active = inhibition above about 50%
Target sequence (P51452 whole entry, looked up): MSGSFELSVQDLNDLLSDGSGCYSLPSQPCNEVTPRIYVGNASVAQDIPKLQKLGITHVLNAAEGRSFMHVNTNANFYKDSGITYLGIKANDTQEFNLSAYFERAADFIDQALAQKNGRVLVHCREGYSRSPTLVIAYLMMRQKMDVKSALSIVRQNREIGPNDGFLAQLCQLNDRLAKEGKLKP
Anthrax LF inh2: inhibitors of Bacillus anthracis lethal factor protease. P15917. multiplex microsphere protease cleavage assay, LF. inhibition, % at 10 µM. actives 0.12% (n = 360,000). AID 588501; note: plate controls were buffer without enzyme for full effect and enzyme alone for no effect
Starred values were filed as active, the others as inactive; ? = inconclusive; . = no result given. In the library only some 4.1% were active in any assay of this set; here they are far more common. Cut-off read from the data, not from the text of the source, unless noted: active = inhibition above about 30%; inconclusive = no clear call, values can overlap the other calls; inactive = below that.

SMILES | MazEF act | Autofluor counter | BoNT-A LC inh2 | BoNT-F LC inh | DUSP3 inh | Anthrax LF inh2
O=C(Nc1ccc(F)cc1Cl)C1CCN(C(=O)Nc2ccccc2)CC1 | 1 | 5506 | 0 | -1 | 26 | 0
CCc1ccc(CNCCc2ccccc2F)cc1 | -5 | 2112 | 0 | -8 | 8 | -2
O=C(CN1CCN(CCN2C(=O)c3cccc4cccc(c34)C2=O)CC1)c1ccc(Cl)cc1 | . | . | . | . | -2 | .
Cn1c(/C=C(\C#N)C(N)=S)ccc1-c1ccc(Br)cc1 | -1 | 4648 | 33* | 5 | 19 | 32*
Cc1cc(C)nc(NC(=O)c2ccc(Br)cc2)n1 | 6 | 4483 | -8 | ? | -6 | 2
CCCCCCOc1cccc(N)c1 | 4 | 22320* | 2 | 1 | 0 | -4
O=C(c1ccccc1)c1cc2ccccc2o1 | -11 | 5301 | -1 | 1 | 48 | 1
O=C1CCCC/C=C\C[C@H](CC(=O)N(CCO)Cc2ccccc2)C(=O)NCCO1 | 9 | 4095 | 0 | -4 | . | 3
Cc1cccc2cc(C(c3nnnn3C(C)(C)C)N(Cc3ccco3)CC3CCCO3)c(=O)[nH]c12 (stereo not drawn) | -3 | 21568* | 3 | 4 | 19 | -2
N/C(=N\OC(=O)c1ccccc1F)c1cccc([N+](=O)[O-])c1 | 6 | 3359 | -1 | -12 | 51* | 9
CC(=O)CSc1nnc(-c2cnccn2)n1-c1ccccc1 | 5 | 3674 | 1 | -10 | 3 | 3
O=C(Nc1ccc2c3c(cccc13)CC2)c1ccco1 | -8 | 2792 | -1 | 0 | 20 | 3
COc1cc2c(cc1OC)C(c1ccccc1C)CC(=O)N2 (stereo not drawn) | 5 | 3237 | 1 | 2 | 33 | -10
COc1cc2c(C(=O)N3CCN(C)CC3)c(C)n(-c3ccccc3)c2cc1Br | -3 | 25113* | -2 | -3 | 15 | 1
CC1(C)CC(=O)c2cc3c(nc2C1)CC(C)(C)CC3=O | 0 | 2148 | 0 | -2 | 22 | -3
Cc1cc(C(=O)CSc2nnc(-c3ccc(Cl)cc3)n2C)c(C)n1CC1CCCO1 (stereo not drawn) | 1 | 22941* | -1 | -6 | 19 | 0
COc1ccc(-c2cc3c(c4c2ccn4C)C2CCC3O2)cc1OC (stereo not drawn) | . | 6255 | 1 | -8 | . | -4
COc1cccc(OC)c1C(=O)Nc1nc(N)n(-c2ccccc2)n1 | 10 | 17413* | -4 | -6 | 19 | -4
Cc1nn(C)c(C)c1/C=N/NC(=O)C(C)(C)Oc1ccc(Cl)cc1 | -2 | 24501* | ? | -2 | 7 | -5
Cc1nn(C)cc1/C=C/C(=O)c1ccccc1 | -15 | 16636* | -1 | -2 | 7 | -4
O=C(Nc1ccc(OC(F)(F)F)cc1)C1CCCCN1S(=O)(=O)c1ccccc1 (stereo not drawn) | -2 | 5776 | 3 | 8 | . | 2
COc1cc(C(=O)Nc2ccc(C)cc2)c(-n2cnnn2)cc1OC | 8 | 4065 | 0 | 5 | 35 | 2
Cc1cccc(C)c1NC(=O)N1CCC(c2nc3ccccc3o2)CC1 | 4 | 23165* | ? | 0 | 21 | 1
Fc1ccc(/C=N/NC2=Nc3cccc4cccc2c34)cc1 | 110* | 10007 | 12 | 8 | 5 | 13
C(=N\Nc1nc(N2CCOCC2)nc(N2CCOCC2)n1)/c1ccncc1 | 8 | 2490 | -1 | -8 | 3 | -2
SMILES | MazEF act | Autofluor counter | BoNT-A LC inh2 | BoNT-F LC inh | DUSP3 inh | Anthrax LF inh2
COc1ccc(N2Nc3n[nH]c(N)c3N2)cc1 | -4 | 3374 | -1 | 1 | 13 | -5
Cc1ccc(S(=O)(=O)N2CCN(C(=O)COC(=O)Cc3ccc(Cl)cc3)CC2)c(C)c1 | -4 | 8481 | -4 | -4 | . | -5
O=C(CSc1nnc(-c2cnccn2)n1Cc1ccco1)c1ccc(Cl)cc1 | 0 | 9952 | 0 | -1 | -6 | -10
CC(C)Cn1c(=O)c(C(=O)Nc2ccccc2S(N)(=O)=O)c(O)c2ccccc21 | -4 | 11555 | 0 | -4 | 13 | -1
COc1cccc(C(C(=O)NC2CCCC2)N(C(=O)c2csnn2)C2CC2)c1 (stereo not drawn) | 2 | 4363 | 1 | 1 | 22 | 0
Cc1noc(C)c1C(=O)Nc1cccc2ncccc12 | -3 | 3774 | -2 | -6 | 53* | 4
CN[C@@H](CO)C(=O)NC[C@H]1O[C@@H](n2cnc3c(N)ncnc32)[C@H](O)[C@@H]1O | . | 5779 | 0 | -2 | . | 6
CC(C)[C@H](NC(=O)c1ccc(F)cc1)C(=O)N(C)Cc1cccs1 | 10 | . | . | . | . | .
CCCCCn1c(CN2CCN(Cc3ccccc3)CC2)nc2c1c(=O)[nH]c(=O)n2C | 4 | 22888* | -1 | -1 | 44 | 0
COc1ccccc1Cc1noc(C(C)(C)NC(=O)c2ccccc2)n1 | -5 | 17677* | -4 | -5 | 16 | -2
CCOCCCNC(=O)CS(=O)(=O)Cc1nc(-c2cccc(OC)c2)oc1C | -1 | 21852* | ? | 2 | -8 | -1
CCn1c(SCC(=O)Nc2nc(C)c(C)s2)nnc1-c1cccnc1 | -6 | 17323* | -5 | -6 | 20 | -1
O=C1N[C@@H](Cc2ccccc2)C(=O)N1CCN1CCOCC1 | 11 | 22937* | ? | 2 | 22 | -2
CCc1ccc(NC(=O)CN(c2cccc(C)c2)S(C)(=O)=O)cc1 | 0 | 23603* | -1 | -4 | -5 | -2
O=C(CN1C(=O)c2ccccc2C1=O)Nc1sc2c(c1C(=O)NCC1CCCO1)CCC2 (stereo not drawn) | 0 | 22614* | 0 | -1 | 14 | 0
O=C(O)CN1C(=O)C2(OCCCO2)c2ccccc21 | 2 | 23379* | 0 | -2 | 10 | 1
Cc1nn(C)cc1/C=C/C(=O)c1cccs1 | 5 | 9107 | 1 | 1 | 4 | -6
CN(CC(=O)NC1CCN(Cc2ccccc2)CC1)S(=O)(=O)c1ccc(Br)s1 | 2 | 3897 | 2 | 8 | 12 | 2
CC(Oc1ccc(Cl)cc1Cl)c1nc(-c2ccc(NC(=O)c3cccnc3)cc2)no1 (stereo not drawn) | -10 | 2580 | 1 | 15 | 13 | 3
COc1cccc(N2CCN(Cc3cccc(Cl)c3)CC2)c1 | 5 | 24340* | ? | -6 | 6 | -5
CCc1nc(SCC(=O)N2CCN(c3ccccc3)CC2)c2oc3ccccc3c2n1 | 5 | 17485* | -6 | -8 | 27 | -9
N#C/C(=C/c1ccc(N2CCCCC2)o1)C(=O)Nc1ccc2ccccc2c1 | -133 | 60126* | 26 | 65* | -7 | 39*
